According to PubChem BioAssay AID651812 (National Center for Advancing Translational Sciences (NCATS), 2012):
The whole screen tested about 2,100 compounds, of which about 650 (31%) were called active. Another 16% or so got no clear call; they are omitted. The call rests on the fitted dose curve; in most records, active means well fitted inhibition curve with a large enough effect; inconclusive means small, poorly fitted or top-dose-only effect; inactive means flat fitted curve, though single readings scatter. Some of the results follow.

Experiment: qHTS for inhibitors of Vif-A3G interactions: Cherry picks; further: nearly all actives have a fitted effect of over 80% in size; on activity, negative = fluorescence increase: % of control where 0% means no effect
Details: HeLa A3G-eYFP + Vif (tagged APOBEC3G with the HIV-1 protein that degrades it), 24 h; Potency: eYFP fluorescence increase; series mostly up to 36.9 µM; activity, negative = fluorescence increase: at the top concentration
Outline: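 HeLa cells stably expressing A3G-eYFP and Vif, cultured overnight then exposed to compounds at several concentrations for 24 hours at 37 C, 5% CO2; cellular yellow fluorescence (488 nm ex, 500-530 nm em) imaged on Acumen, MG132 positive control.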
Potency means the concentration at half of the fitted maximal effect.

SMILES | activity, negative = fluorescence increase | Potency
Cc1cccc(N2CCN(Cc3cn(C)nc3-c3ccccc3F)CC2)n1 | -2.89% (inactive) | 
CCN(CC)c1ccc2cc(-c3nc(-c4ccccc4)no3)c(=O)oc2c1 |  | 4.61 µM (active)
CC(=O)c1cccc(-c2ccnc3c2CC(C(=O)NCc2ccc(F)c(F)c2)O3)c1 (stereo not given) | -7.23% (inactive) | 
N#CC1=C(N)Oc2cc(N)ccc2C1c1ccc(F)cc1F (stereo not given) |  | 18.4 µM (active)
C[C@H](O)[C@@H]1CN2CCc3c([nH]c4ccccc34)[C@@H]2C[C@@H]1N(C)C(=O)c1ccco1 | -0.738% (inactive) | 
CC1CCCCC1NC(=O)/C(C#N)=C/C=C/c1ccccc1[N+](=O)[O-] (stereo not given) | -0.675% (inactive) | 
COc1ccc(OC)c(Nc2ncnc3c2cnn3-c2cccc(Cl)c2)c1 | -1.34% [at 46.1 µM] (inactive) | 
Cc1cc2nc3c(=O)n(Cc4ccccc4)c(=O)[nH]c3nc2cc1N |  | 6.27 µM (active)
CCOc1cc(S(=O)(=O)NCc2ccc(OC)cc2)c(OCC)cc1-n1cnnn1 | -7.38% (inactive) | 
C=CCN1C(=O)/C(=C\C=C2\N(C)c3ccccc3C2(C)C)SC1=S |  | 0.651 µM (active)
COc1ccccc1NC(=O)C1=C(C)Nc2nc3ccccc3n2C1c1cccs1 (stereo not given) | -2.86% (inactive) | 
CCOC(=O)c1ccc(NC(=O)CSc2nc(-c3cccs3)cc(C(F)(F)F)c2C#N)cc1 |  | 20.6 µM (active)
C=CCN1C(=O)c2cccc3c(N4CCCCC4)ccc(c23)C1=O |  | 20.6 µM (active)
CCOc1cc(/C=C(/C#N)C(=O)Nc2ccc(O)cc2)cc(Br)c1O |  | 15.8 µM (active)
CC(C)CN(CC(C)C)c1ccc(/C=C/c2ccnc3ccccc23)cc1 |  | 23.1 µM (active)
O=C(Nc1ccccc1OC(=O)c1ccccc1)c1ccccc1 | -13.5% (inactive) | 
CCOc1ccc(Br)cc1C(=O)Nc1ccc(C(=O)NCC(C)C)cc1 |  | 6.51 µM (active)
CCn1c2ccccc2c2c3ncc4cccn4c3ccc21 |  | 23.1 µM (active)
COc1ccccc1NS(=O)(=O)c1cc([N+](=O)[O-])ccc1N/N=C/c1c(C)[nH]c2ccccc12 |  | 2.8 µM (active)
COc1ccc(NC(=O)c2c(Cl)n(C)c3ccccc23)cc1 | -3.6% (inactive) | 
O=C(c1cc([N+](=O)[O-])ccc1N1CCCCC1)N1CCc2ccccc21 | 0.913% (inactive) | 
Cc1cc(N/N=C/c2ccc(O)cc2O)nc(-n2nc(C)cc2C)n1 | -1.47% (inactive) | 
CCOc1ccc(C(=O)C(CCC(CN(C)C)C(=O)c2ccc(OCC)cc2)CN(C)C)cc1 (stereo not given) | -0.142% (inactive) | 
CC1=NOC(=O)/C1=C\c1ccc(-c2ccc(Br)cc2)o1 | -8.38% (inactive) | 
COc1ccc(/C=N/NC(=O)c2cccnc2)cc1COc1ccc(NC(C)=O)cc1 | -13.1% (inactive) | 
Cc1cc(N2CCCC2)ccc1/C=C1/C(=O)N(C)C(=S)N1C |  | 18.4 µM (active)
COc1cc2nc(/C=C/c3ccc(N(C)C)cc3)sc2cc1SC |  | 16.4 µM (active)

SMILES | activity, negative = fluorescence increase | Potency
COc1cc(OC)c(/C=C/c2ccnc3ccccc23)c(OC)c1 | -10% [at 46.1 µM] (inactive) | 
O=C(COC(=O)c1ccc(NS(=O)(=O)c2cccs2)cc1O)NCc1ccccc1 | -9.24% (inactive) | 
COc1ccc(CCNC(=O)CC2(CC3=NS(=O)(=O)c4ccccc4N3)CCCC2)cc1OC | 2.13% (inactive) | 
COc1ccccc1N=C(C)C1=C(O)CC(c2ccccc2)CC1=O (stereo not given) | -7.64% (inactive) | 
CCc1c(C)nc(SCC(=O)c2cccs2)c(C#N)c1C | -25.4% (inactive) | 
O=C(C[n+]1cccc2cc(Cl)ccc21)c1ccc2ccccc2c1 |  | 23.1 µM (active)
O=C(Nc1nc2ccc(S(=O)(=O)N3CCCC3)cc2s1)C1CCCCC1 | -0.031% (inactive) | 
O=[N+]([O-])c1ccc(N/N=C\c2cccn2-c2ccccc2)nc1 | -21% (inactive) | 
CCN1/C(=C/c2cccc[n+]2C)Sc2ccc(OC)cc21 |  | 16.4 µM (active)
COc1ccc(S(=O)(=O)Nc2cccc(-c3ccc4nncn4n3)c2)cc1 | -5.05% (inactive) | 
COc1ccc(-c2cc(-c3nnc(COC(=O)c4ccncc4)o3)c3ccccc3n2)cc1OC | 3.73% [at 46.1 µM] (inactive) | 
COc1cccc(OCc2nc3ncc(Br)cc3[nH]2)c1 | -5.34% (inactive) | 
CCCCOc1ccc(/C=C/C2=CC(C)(C)NC(=S)N2)cc1OCC | 1.65% [at 46.1 µM] (inactive) | 
O=C(NCc1cccnc1)c1ccc([N+](=O)[O-])o1 | -7.07% (inactive) | 
O=S(=O)(Nc1cc(Sc2ncn[nH]2)c(O)c2ccccc12)c1ccccc1 | -17.9% (inactive) | 
O=C(Nc1ccc(N2CCOCC2)cc1)c1cccc2ccccc12 | -3.81% (inactive) | 
O=C(Cc1n[nH]c(=O)c2ccccc12)OCC(=O)c1ccc2c(c1)OCCO2 | -14.4% (inactive) | 
COc1ccc2c(c1)/C(=C/c1cc(OC)c(OC)c(OC)c1)C(=O)N2 | -0.665% (inactive) | 
O=C(NCc1ccc2c(c1)OCO2)c1cc([N+](=O)[O-])ccc1N1CCCCC1 | -15.2% (inactive) | 
COc1cc(/C=C2\SC(=Nc3ccccc3)NC2=O)cc(Cl)c1O |  | 20.6 µM (active)
COc1cccc(N2CC(O)=C(c3nc4ccccc4s3)C2=N)c1 | -13.4% (inactive) | 
Cc1ccc(N/C(N)=N/c2nc(CSc3nnc(C)s3)cc(=O)[nH]2)c(C)c1 | -3.92% (inactive) | 
CCc1ccc(/C=N/NC(=O)c2cc(-c3ccncc3)nc3ccccc23)s1 | -2.61% (inactive) | 
Cn1c(=O)c(N)c2c3c(c(Br)ccc31)C(=O)c1ccccc1-2 |  | 2.91 µM (active)
O=C(/C=C/c1ccc(Cl)cc1)c1ccc([N+](=O)[O-])o1 | -0.183% (inactive) | 
CCOC(=O)N1CCN(c2c(NCc3ccc(F)cc3)c(=O)c2=O)CC1 | -9.92% (inactive) | 
COc1ccccc1C1=NOC(COc2ccc3c(C)cc(=O)oc3c2)C1 (stereo not given) | -2.24% (inactive) | 

SMILES | activity, negative = fluorescence increase | Potency
C=CCNc1nc2cc(-c3cccc(Cl)c3)sc2c(=O)n1C | 0.835% (inactive) | 
CN(C)c1ccc2nc3c(=O)[nH]c(=O)nc-3n(CC(O)C(O)C(O)CO)c2c1 (stereo not given) | 1.05% [at 46.1 µM] (inactive) | 
CCN(CC)c1ccc2cc(-c3nc4ccccc4n3C)c(=O)oc2c1 |  | 16.4 µM (active)
COc1ccc(C(=O)N/N=C/c2cc(Br)ccc2O)cc1OC | 0.135% [at 46.1 µM] (inactive) | 
COc1ccc(C2C(C#N)=C(N)Oc3c2ccc2cccnc32)cc1OC (stereo not given) | -2.64% (inactive) | 
Cc1ccc(C)c(Cn2c(=O)n(CCCC(=O)NCc3ccco3)c(=O)c3sccc32)c1 | -1.81% (inactive) | 
CC(=O)Nc1ccc(S(=O)(=O)N2c3ccccc3C(C)=CC2(C)C)cc1 | 1% (inactive) | 
N#C/C(=C\c1ccc(C(=O)O)cc1)c1nc2sc3c(c2c(=O)[nH]1)CCCC3 | -12.3% [at 46.1 µM] (inactive) | 
COc1cc(/C=C/C(=O)c2ccc([N+](=O)[O-])o2)ccc1O | -11.6% (inactive) | 
CN(C)c1ccc(/C=C/c2ccnc3ccc(I)cc23)cc1 |  | 5.17 µM (active)
COc1ccc(-c2cc(C(F)F)n3ncc(C(=O)N4CCc5ccccc54)c3n2)cc1 | -9.78% (inactive) | 
Cc1ccc(-n2c(=O)c3ccc(C(=O)NCc4ccccc4Cl)cc3n(CC(=O)Nc3cccc(Cl)c3)c2=O)cc1 | -3.23% [at 46.1 µM] (inactive) | 
CCOC(=O)c1c(NC(=O)c2ccc(S(=O)(=O)N3CCC(C)CC3)cc2)sc2c1CCN(C)C2 |  | 18.4 µM (active)
O=C1NC(=Nc2ccc(O)cc2)S/C1=C/c1ccco1 | 0.269% (inactive) | 
COc1ccc(/C=N/NC(=O)c2cc3c(OC)ccc(OC)c3[nH]2)cc1O | -7.72% (inactive) | 
C[n+]1ccc(/C=C/c2c[nH]c3ccc(F)cc23)cc1 |  | 14.6 µM (active)
Cc1ccc(C(=O)c2cc([N+](=O)[O-])ccc2N2CCOCC2)cc1C | -7.92% (inactive) | 
C/C(=N\NC(=O)c1cc(C)nc2ccccc12)c1ccncc1 | -2.34% (inactive) | 
Cc1ccc(NC(=S)N/N=C2\CCCCC2C)cc1 (stereo not given) | -7.25% [at 46.1 µM] (inactive) | 
O=C(NCc1ccc2c(c1)OCO2)c1cc([N+](=O)[O-])ccc1N1CCOCC1 | -3.98% (inactive) | 
CCC(=Nc1ccccc1O)C1=C(O)CC(c2ccccc2)CC1=O (stereo not given) | -3.16% (inactive) | 
Cc1cc(/C=C2\SC(=Nc3ccccc3)NC2=O)c(C)n1-c1ccc(S(N)(=O)=O)cc1 | -12.8% (inactive) | 
C/C(=N\NC(=O)c1c(Cl)c(C)nn1C)c1ccc(NC(=O)C2CCC2)cc1 | -3.25% (inactive) | 
CN[C@H]1CCc2cc(OC)c(OC)c(OC)c2-c2ccc(N(C)CC(OC)OC)c(=O)cc21 | -9.29% (inactive) | 
Cc1sc2nc(CSCC(=O)Nc3ccccc3C#N)[nH]c(=O)c2c1C | -16% [at 46.1 µM] (inactive) | 
O=C(Nc1cc(=O)[nH]c(=O)[nH]1)c1cc(Cl)ccc1Cl | -6.68% (inactive) | 
Cc1cc(NC(=O)/C(C#N)=C\c2ccc(-c3ccc(SC(F)F)cc3)o2)n(-c2ccccc2)n1 |  | 14.6 µM (active)

SMILES | activity, negative = fluorescence increase | Potency
C=CCN1C(=O)/C(=C2/Sc3ccc(OC)cc3N2C)SC1=Nc1cccc(O)c1 |  | 18.4 µM (active)
Cc1cc(C)c2nccc(/C=C/c3ccc(N(C)C)cc3)c2c1 |  | 16.4 µM (active)
CCOC(=O)C1=C(Cc2ccc(F)cc2)C(=O)c2ccccc2C1=O |  | 20.6 µM (active)
Nc1ccc2nc(-c3ccccc3)c(-c3ccccc3)nc2c1 | -12.6% (inactive) | 
COc1cc2c(cc1OC)CN(C(=O)c1ccc3nc[nH]c3c1)CC2 | -3.55% (inactive) | 
COc1ccc(Cn2c(=O)cc(N)n(-c3ccccc3C)c2=O)cc1 | -10.8% (inactive) | 
CCCOc1ccccc1C1CC(=O)NC2=C1C(=O)CCC2 (stereo not given) | -1.81% (inactive) | 
O=[N+]([O-])c1ccccc1SNc1ccccc1 | -7.17% (inactive) | 
Cc1cc(/C=C/c2ccnc3ccccc23)ccc1N |  | 18.4 µM (active)
Cc1ccccc1NC(=O)c1ccc2c(c1)c(C)c(C)n2Cc1ccccc1 | -2.97% [at 46.1 µM] (inactive) | 
COc1ccccc1Nc1cc2cc(Br)ccc2c(=O)[nH]1 | -6.94% (inactive) | 
N#Cc1ccc(-c2cccnc2)nc1SCC(=O)c1ccccc1 |  | 16.4 µM (active)
CN1/C(=C\C=C(C#N)C#N)C(C)(C)c2ccccc21 |  | 20.6 µM (active)
COc1cc(OC)c(/C=C/c2ccc3ccccc3[n+]2C)c(OC)c1 |  | 10.3 µM (active)
Cc1cccc(C=Nc2ccccc2C(N)=O)c1 | 3.09% (inactive) | 
CN1C/C(=C/c2cccnc2)C(=O)/C(=C/c2cccnc2)C1 | 0.927% (inactive) | 
CC1(C)CCN2CCC(C)(C)c3c(O)ccc1c32 |  | 14 µM (active)
Nc1ccccc1C=C1Cc2ccccc2C1=O |  | 16.4 µM (active)
CCOc1cc(-c2nnc(SCC(=O)NCc3ccccc3)nc2-c2ccc(OC)c(OCC)c2)ccc1OC | -8.95% [at 46.1 µM] (inactive) | 
COc1ccccc1CNC(=O)c1ccc(Nc2nc3ccccc3n3nnnc23)cc1 |  | 20.6 µM (active)
CCCCCCc1cc2cc(-c3nnc(-c4ccccc4OC)o3)c(=O)oc2cc1O |  | 3.53 µM (active)
COc1cc(/C=C2/SC(=S)N(CC3CCCO3)C2=O)ccc1O (stereo not given) |  | 18.4 µM (active)
Cc1ccc(C(=O)NC2c3ccccc3-c3ccccc32)cc1 | -6.92% (inactive) | 
CCCC1=[N+](CC(=O)c2ccc(Br)cc2)CCn2cccc21 | -10.6% [at 46.1 µM] (inactive) | 
